This is part of a sample that, as a whole, favours compounds with a hit. Of some 83,000 tested, about 20% had one in any assay.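 96-well plates, one dose, 48 hours. Percent growth reported; active if below 10.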 A number with no mark means an inactive call. The source made the active and inactive calls.
What was measured:
Test in all cases: NCI-60 one-dose screen, 48 h (100 = growth as untreated, 0 = no growth, -100 = all killed)
Conditions in all cases: 10 µM unless noted
[1] = system: SR leukemia
[2] = system: RPMI-8226 leukemia
[3] = system: OVCAR-8 ovarian
[4] = system: OVCAR-5 ovarian
[5] = system: OVCAR-4 ovarian
[6] = system: SK-OV-3 ovarian
[7] = system: IGROV1 ovarian
[8] = system: OVCAR-3 ovarian
[9] = system: HS 578T breast
[10] = system: NCI/ADR-RES ovarian
[11] = system: T-47D breast
[12] = system: MDA-MB-435 melanoma
[13] = system: SW-620 colon
[14] = system: MCF7 breast
[15] = system: HCT-116 colon
[16] = system: HCC-2998 colon
[17] = system: KM12 colon
[18] = system: BT-549 breast

| SMILES | growth [1] | growth [2] | growth [3] | growth [4] | growth [5] | growth [6] | growth [7] | growth [8] | growth [9] | growth [10] | growth [11] | growth [12] | growth [13] | growth [14] | growth [15] | growth [16] | growth [17] | growth [18] |
| --- | --- | --- | --- | --- | --- | --- | --- | --- | --- | --- | --- | --- | --- | --- | --- | --- | --- | --- |
| CN(C)CC(O)c1ccc(/C=C/c2ccc(Cl)cc2)cc1 (stereo unspecified) | -38.8% (active) | -8.89% (active) | -34.2% (active) | 2.11% (active) | 25.2% | 52.8% | -57.8% (active) | -64.8% (active) | -26.3% (active) | 5.74% (active) | 30.9% | -48.2% (active) | -68.7% (active) | -81.6% (active) | -58.3% (active) | -69% (active) | -91.5% (active) | – |
| O=C(Cc1ccccc1)NNc1nc(Cl)nc(N2CCN(C(c3ccccc3)c3ccccc3)CC2)n1 | 10.7% | 101% | 91.8% | 94.8% | 106% | 105% | 64.5% | 101% | 98.9% | 102% | 84.4% | 100% | – | 92.3% | 80% | 73.6% | 97.5% | 99.3% |
| NS(=O)(=O)c1ccc(CCn2c(SCC(=O)c3ccc(Cl)cc3)nc3ccccc3c2=O)cc1 | 100% | 107% | 107% | 108% | 103% | 107% | 107% | 109% | 101% | 98.6% | 95.3% | 102% | 103% | 91.8% | 97% | 87.7% | 102% | – |
| N#CC1C(C#N)C(C(=O)c2ccc(Br)cc2)N2c3ccccc3C=CC12 (stereo unspecified) | 34.9% | 94.1% | 90.9% | 55.2% | 43.7% | 79.4% | 39.7% | 75.5% | 77.6% | 64.1% | 49.3% | 16% | 66.4% | 13% | 68.5% | 50.7% | 22.3% | – |
| CCN(CC)c1ccc(/C=N/NC(=O)CSc2nc3ccccc3c(=O)n2CCc2ccc(S(N)(=O)=O)cc2)c(O)c1 | 13.8% | -31.5% (active) | 8.51% (active) | 47.7% | 19.7% | 41.1% | 13.7% | 1.89% (active) | 46.3% | 82.6% | 13.9% | 31.9% | 27% | 11.1% | 10.7% | 35.8% | 19.1% | – |
| CCCCCCCCOc1ccc(/C=N/Nc2cc(C)nc3ccc(Br)cc23)cc1 | -14.3% (active) | 36.6% | 46.4% | 101% | -1.74% (active) | 104% | 62.5% | 67.1% | 64.1% | 65.1% | 80.9% | 64.7% | 8.02% (active) | 15.8% | 6.51% (active) | 89.8% | 57% | – |
| CC(=O)N1N=C(c2ccc(-n3ccc(C(F)(F)F)n3)c(F)c2)CC1c1ccc[nH]1 (stereo unspecified) | 92.8% | 80.8% | 98.9% | 105% | 102% | 118% | 112% | 107% | 106% | 104% | 91.9% | 99.8% | 107% | 92.8% | 103% | 111% | 101% | – |
| CCOC(=O)Oc1c(OC)cc(C(=O)c2ccc(OC)c(OC(=O)CCl)c2OC)cc1OC | 29.4% | 18.4% | 25.5% | 77% | 79.8% | 19.7% | 40.4% | -18.4% (active) | 15.2% | -5.85% (active) | 36.2% | -35.9% (active) | 21.9% | 16.6% | 11.4% | 43.3% | 21.9% | – |

From PubChem BioAssay (NCI)
